# Assay results as given in PubChem BioAssay.
# Calls of active or inactive are those of the source.
# What was measured:
# [1] = binders of probe aFSTL3 on microarray, primary screen, stem cell growth factor project, biochemical, small-molecule microarray, fluorescence 635/667 (AID 1064); details: higher = more signal;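 also: measures binding of the biotinylated anti-FSTL3 antibody to printed compounds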
# [2] = binders from COS7 lysate, DM2A8 probe, primary screen, torsin A project, cell lysate, small-molecule microarray, fluorescence 635/667 (AID 1065); details: higher = more signal, COS7 lysate expressing mutant human TOR1A
# [3] = binders of probe aFGF2 on microarray, primary screen, stem cell growth factor project, biochemical, small-molecule microarray, fluorescence 635/667 (AID 1067); details: higher = more signal;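 also: measures binding of biotinylated aFGF2 protein to printed compounds on slides; z-score merges feature fluorescence and signal-to-noise across triplicate slides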
# [4] = binders of probe aFGF10 on microarray, primary screen, stem cell growth factor project, biochemical, small-molecule microarray, fluorescence 635/667 (AID 1071); details: higher = more signal;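 also: score merges 667 nm spot intensity and signal to noise from triplicate slides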
# [5] = target: Neurogenic locus notch homolog protein 2 (Homo sapiens) (UniProt Q04721); assay: Notch2 binders on small-molecule microarrays, primary screen, biochemical, small-molecule microarray, 635 nm fluorescence, stem cell growth factors (AID 1073); details: Notch2 binding, higher = more signal
# [6] = target: Pro-neuregulin-1, membrane-bound isoform (Homo sapiens) (UniProt Q02297); assay: NRG1 binders on small-molecule microarrays, primary screen, psychiatric disease protein project, biochemical, small-molecule microarray, fluorescence 635/667 (AID 1075); details: NRG1 binding, 635 nm fluorescence, higher = more signal;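 also: score combines 667 nm spot fluorescence with signal to noise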
# [7] = tested on: Neuregulin-1 EGF-like domain; assay: binders of neuregulin-1 EGF-like domain, primary screen, biochemical, small-molecule microarray, 635 nm fluorescence (AID 1081); details: small-molecule microarray binding, higher = more signal;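 also: binding of the protein to compounds printed on small-molecule microarray slides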
# [8] = FRG1 promoter luciferase signal modulators, primary screen, FRG1 inhibition for FSHD, cell-based, C2C12 myotubes, firefly/Renilla luciferase, luminescence (AID 1084); details: higher = more signal, called active from +8 up or from −8 down
# [9] = binders of probe aFST on microarray, primary screen, stem cell growth factor project, biochemical, small-molecule microarray, fluorescence 635/667 (AID 1086); details: higher = more signal;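 also: score merges 667 nm fluorescence with signal-to-noise of each printed compound spot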
# [10] = binders of probe aHhip on microarray, primary screen, stem cell growth factor project, biochemical, small-molecule microarray, fluorescence 635/667 (AID 1087); details: higher = more signal;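 also: score merges spot fluorescence at 667nm with spot signal to noise ratio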
# [11] = tested on: PRMT1 (protein arginine N-methyltransferase 1); assay: PRMT1 binders on small-molecule microarrays, primary screen, biochemical, small-molecule microarray, 635 nm fluorescence (AID 1088); details: small-molecule microarray binding, higher = more signal;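 also: binding of Prmt1 protein to compounds spotted on small-molecule microarray slides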
# [12] = yeast growth modulation, basal conditions, primary screen, YJM789 clinical isolate, OD600, 24 h (AID 1089);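 also: growth of clinical yeast isolate S. cerevisiae YJM 789 seeded 1000 cells per well; test concentration not given here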; details: S. cerevisiae YJM789 growth, higher = more signal, called active from +8 up or from −8 down
# [13] = fission yeast growth modulation, primary screen, strain 972, OD600, 24 h, no modulator (AID 1090);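 also: basal condition with compound alone and no growth modifier present; test concentration not given here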; details: S. pombe 972 growth, higher = more signal, called active from +8 up or from −8 down
# [14] = S. cerevisiae growth modulation with rapamycin, primary screen, strain BY4716, OD600, 96 h (AID 1091); details: higher = more signal, called active from +8 up or from −8 down; also: test concentration not given here
# [15] = target: Torsin-1A-interacting protein 2 (Homo sapiens) (UniProt Q8NFQ8); assay: LULL1 binders on small-molecule microarray, primary screen, cell lysate, human LULL1 lysate, 635/667 nm fluorescence (AID 1092); details: hLULL1 lysate binding, 635 nm fluorescence, higher = more signal;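 also: probe is lysate of COS7 cells overexpressing human LULL1; score merges per-feature 667 nm fluorescence with signal-to-noise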
# [16] = E. coli growth modulation, two-sided OD650, primary screen, E. coli filamentation project, strain DRC41, 24 h (AID 1093); details: OD650, 24 h, higher = more signal, called active from +8 up or from −8 down;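 also: MC1000 strain lacking acrAB efflux and sulA so SOS filamentation is blocked; test concentration not given here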
# [17] = small-molecule microarray binders of probe aLefty2, primary screen, biochemical, biotinylated probe, 635/667 nm fluorescence (AID 1094); details: higher = more signal;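 also: score merges spot fluorescence near 667 nm with spot signal-to-noise ratio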
# [18] = tested on: Noggin (protein binding on small-molecule microarray); assay: Noggin binders on small-molecule microarray, primary screen, biochemical, 635/667 nm fluorescence (AID 1095); details: 635 nm fluorescence, higher = more signal;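 also: score merges 667 nm feature fluorescence with signal to noise over triplicate slides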
# [19] = target: Neurogenic locus notch homolog protein 3 (Homo sapiens) (UniProt Q9UM47); assay: NOTCH3 binders on small-molecule microarray, primary screen, biochemical, 635/667 nm fluorescence (AID 1096); details: NOTCH3 binding, 635 nm fluorescence, higher = more signal
# [20] = small-molecule microarray binders of probe aEGFR, primary screen, biochemical, biotinylated probe, 635/667 nm fluorescence (AID 1097); details: higher = more signal;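 also: probe is a biotinylated anti-EGFR antibody binding compounds printed on slides; score combines fluorescence near 667 nm and signal to noise of each spot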
# Torsin-1A-interacting protein 2 (Homo sapiens), sequence (Q8NFQ8 whole entry, looked up): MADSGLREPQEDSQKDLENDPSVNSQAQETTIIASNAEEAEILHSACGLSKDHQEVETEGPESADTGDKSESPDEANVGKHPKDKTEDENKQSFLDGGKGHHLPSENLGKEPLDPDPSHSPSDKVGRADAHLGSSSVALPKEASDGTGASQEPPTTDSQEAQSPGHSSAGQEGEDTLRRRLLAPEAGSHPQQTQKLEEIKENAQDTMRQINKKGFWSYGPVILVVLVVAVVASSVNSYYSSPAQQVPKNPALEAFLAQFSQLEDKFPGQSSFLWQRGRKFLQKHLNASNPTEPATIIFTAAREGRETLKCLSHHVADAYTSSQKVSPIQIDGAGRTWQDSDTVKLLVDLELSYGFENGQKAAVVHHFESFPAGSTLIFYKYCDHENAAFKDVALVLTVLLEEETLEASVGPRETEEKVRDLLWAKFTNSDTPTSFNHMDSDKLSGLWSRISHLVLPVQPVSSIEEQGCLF
# Pro-neuregulin-1, membrane-bound isoform (Homo sapiens), sequence (Q02297 whole entry, looked up, the tested form may be a part, canonical isoform): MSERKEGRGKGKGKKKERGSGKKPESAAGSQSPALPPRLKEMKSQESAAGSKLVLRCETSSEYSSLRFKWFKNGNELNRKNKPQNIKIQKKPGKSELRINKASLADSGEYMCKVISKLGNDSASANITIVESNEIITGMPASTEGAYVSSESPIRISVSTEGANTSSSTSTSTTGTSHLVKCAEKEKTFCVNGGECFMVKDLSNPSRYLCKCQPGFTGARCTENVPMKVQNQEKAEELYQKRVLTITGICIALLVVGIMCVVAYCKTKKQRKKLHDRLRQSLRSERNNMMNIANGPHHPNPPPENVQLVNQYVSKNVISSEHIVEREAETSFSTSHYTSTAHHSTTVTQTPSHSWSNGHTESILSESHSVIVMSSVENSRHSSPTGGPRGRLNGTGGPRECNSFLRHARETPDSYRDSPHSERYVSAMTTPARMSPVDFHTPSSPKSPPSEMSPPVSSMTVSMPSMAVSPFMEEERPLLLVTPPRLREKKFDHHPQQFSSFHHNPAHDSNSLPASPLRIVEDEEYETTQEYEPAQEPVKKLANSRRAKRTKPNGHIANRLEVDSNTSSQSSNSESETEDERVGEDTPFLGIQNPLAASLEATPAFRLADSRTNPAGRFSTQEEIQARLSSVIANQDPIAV
# Neurogenic locus notch homolog protein 3 (Homo sapiens), sequence (Q9UM47 whole entry, looked up): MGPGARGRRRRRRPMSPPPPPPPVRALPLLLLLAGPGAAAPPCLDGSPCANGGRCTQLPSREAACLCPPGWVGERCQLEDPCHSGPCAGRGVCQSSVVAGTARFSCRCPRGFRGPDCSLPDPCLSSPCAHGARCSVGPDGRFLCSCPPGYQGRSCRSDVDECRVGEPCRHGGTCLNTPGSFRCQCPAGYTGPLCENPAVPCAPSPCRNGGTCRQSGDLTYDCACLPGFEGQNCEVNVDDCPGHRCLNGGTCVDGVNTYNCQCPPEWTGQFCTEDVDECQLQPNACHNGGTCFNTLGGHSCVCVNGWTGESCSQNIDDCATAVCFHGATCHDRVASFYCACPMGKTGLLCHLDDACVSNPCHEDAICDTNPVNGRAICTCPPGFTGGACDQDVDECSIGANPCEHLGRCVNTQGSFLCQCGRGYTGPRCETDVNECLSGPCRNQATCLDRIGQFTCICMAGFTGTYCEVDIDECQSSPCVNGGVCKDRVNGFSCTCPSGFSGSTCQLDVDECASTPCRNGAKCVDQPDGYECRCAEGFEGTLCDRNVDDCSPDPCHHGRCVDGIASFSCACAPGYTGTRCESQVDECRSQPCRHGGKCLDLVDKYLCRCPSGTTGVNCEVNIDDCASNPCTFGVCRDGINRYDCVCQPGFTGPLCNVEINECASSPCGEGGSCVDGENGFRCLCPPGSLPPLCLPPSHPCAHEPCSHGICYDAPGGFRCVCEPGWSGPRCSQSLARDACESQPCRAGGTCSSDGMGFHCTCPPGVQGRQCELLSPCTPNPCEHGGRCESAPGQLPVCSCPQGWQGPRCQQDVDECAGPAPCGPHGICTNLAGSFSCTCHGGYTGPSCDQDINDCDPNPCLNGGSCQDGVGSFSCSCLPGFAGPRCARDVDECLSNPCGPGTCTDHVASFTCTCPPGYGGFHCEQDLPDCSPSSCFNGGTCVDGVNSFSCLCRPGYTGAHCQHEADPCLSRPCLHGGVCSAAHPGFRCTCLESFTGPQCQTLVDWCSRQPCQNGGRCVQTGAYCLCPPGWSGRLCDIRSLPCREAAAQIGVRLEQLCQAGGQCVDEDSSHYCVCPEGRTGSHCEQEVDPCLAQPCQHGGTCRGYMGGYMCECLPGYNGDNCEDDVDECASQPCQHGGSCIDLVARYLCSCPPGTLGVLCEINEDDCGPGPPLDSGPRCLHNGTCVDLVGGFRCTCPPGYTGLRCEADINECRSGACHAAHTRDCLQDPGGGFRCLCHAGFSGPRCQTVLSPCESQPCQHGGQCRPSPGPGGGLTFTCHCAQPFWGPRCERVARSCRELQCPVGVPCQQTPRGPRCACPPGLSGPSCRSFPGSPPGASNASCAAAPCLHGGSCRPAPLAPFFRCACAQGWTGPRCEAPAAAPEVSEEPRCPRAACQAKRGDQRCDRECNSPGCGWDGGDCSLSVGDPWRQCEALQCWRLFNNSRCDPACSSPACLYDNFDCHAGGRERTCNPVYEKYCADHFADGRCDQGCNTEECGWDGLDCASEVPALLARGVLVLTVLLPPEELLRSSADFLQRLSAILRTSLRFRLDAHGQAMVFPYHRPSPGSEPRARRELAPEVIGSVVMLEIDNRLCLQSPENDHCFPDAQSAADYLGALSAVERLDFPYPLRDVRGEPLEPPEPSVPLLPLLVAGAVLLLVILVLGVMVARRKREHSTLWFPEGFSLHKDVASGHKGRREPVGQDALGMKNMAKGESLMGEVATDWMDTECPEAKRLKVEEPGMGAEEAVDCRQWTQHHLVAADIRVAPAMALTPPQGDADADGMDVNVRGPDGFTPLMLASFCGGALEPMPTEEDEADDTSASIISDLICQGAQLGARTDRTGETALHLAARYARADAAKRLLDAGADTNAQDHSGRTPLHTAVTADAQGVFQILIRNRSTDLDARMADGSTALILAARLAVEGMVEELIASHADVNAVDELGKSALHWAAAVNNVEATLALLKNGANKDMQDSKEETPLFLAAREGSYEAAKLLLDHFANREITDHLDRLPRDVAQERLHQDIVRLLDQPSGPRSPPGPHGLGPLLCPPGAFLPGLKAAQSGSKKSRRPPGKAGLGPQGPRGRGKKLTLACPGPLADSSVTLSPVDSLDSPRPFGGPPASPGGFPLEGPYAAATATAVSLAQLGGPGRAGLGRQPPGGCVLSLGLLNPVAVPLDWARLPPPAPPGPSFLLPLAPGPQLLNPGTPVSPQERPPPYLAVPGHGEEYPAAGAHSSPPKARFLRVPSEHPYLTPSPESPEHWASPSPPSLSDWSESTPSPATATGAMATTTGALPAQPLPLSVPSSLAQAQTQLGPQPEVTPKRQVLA
SMILES,composite z-score [1],composite z-score [2],composite z-score [3],composite z-score [4],composite z-score [5],composite z-score [6],composite z-score [7],z-score [8],composite z-score [9],composite z-score [10],composite z-score [11],z-score [12],z-score [13],z-score [14],composite z-score [15],z-score [16],composite z-score [17],composite z-score [18],composite z-score [19],composite z-score [20]
C[N+](C)(C)CCCCNC(=O)[C@H]1C[C@H]2C(=O)NCC(=O)N2[C@H]1c1cccc(OCCO)c1,-0.514,2.35,-0.0375,1.15,0.0841,0.309,1.43,1.73 (inactive),0.533,0.245,1.54,-0.138 (inactive),0.0073 (inactive),-1.66 (inactive),0.57,-0.271 (inactive),-0.0463,1.91,1.05,0.0717
C=CC[C@]1(C(=O)N2CCCCC2)N=C(c2ccc(OCCCO)cc2)O[C@H]1c1ccccc1N=[N+]=[N-],1.16,1.11,0.256,0.984,1.5,1.67,1.24,-2.1 (inactive),1.87,-0.0237,1.58,-0.534 (inactive),-1.18 (inactive),0.946 (inactive),3.44,0.208 (inactive),0.619,1.17,1.08,0.561
C=CC[C@]1(C(=O)O)N=C(c2ccc(OCCCO)cc2)O[C@H]1c1ccccc1N=[N+]=[N-],1.17,-0.258,-0.101,0.427,-0.16,0.215,0.686,4.6 (inactive),0.489,-0.403,-0.417,0.942 (inactive),-0.155 (inactive),-0.336 (inactive),2.62,1.32 (inactive),0.0313,-0.491,-0.33,-0.0059
CCCC=C(CCC)[C@@H](NC(=O)c1ccccc1)c1ccccc1,0.969,-0.239,-0.0392,-0.41,-0.028,-0.806,-0.943,-0.788 (inactive),0.636,0.304,-0.732,0.0874 (inactive),-0.272 (inactive),0.912 (inactive),0.446,-0.494 (inactive),-0.0446,-0.96,-0.177,-0.0828
C=C(CCCC)/C(=C/C[C@@H](OC(=O)c1ccncc1)c1cccc(OCCO)c1)c1cc(C(=O)OC)ccc1OC,-0.0606,0.522,0.0211,0.291,0.535,1.38,1.26,9.67 (active),0.223,0.0722,1.36,0.526 (inactive),-1.17 (inactive),0.289 (inactive),0.48,1.27 (inactive),-0.0102,1.37,1.04,0.0376
CN(C)CCCC[C@@H]1NC(=O)[C@@H]2C[C@H](C(=O)O)[C@H](c3ccc(O)cc3)N2C1=O,0.491,0.738,-0.128,0.217,-0.0401,0.237,1.28,1.7 (inactive),0.212,-0.279,1.41,-0.937 (inactive),-1.04 (inactive),-0.587 (inactive),0.728,2.71 (inactive),-0.153,1.01,0.385,-0.0605
[N-]=[N+]=Nc1ccccc1C[C@@]1(C(=O)N2CCOCC2)N=C(c2ccc(OCCCO)cc2)O[C@@H]1c1ccccc1N=[N+]=[N-],1.14,0.782,0.195,0.707,1.45,0.889,1.12,-1.36 (inactive),1.18,0.0511,1.56,-0.822 (inactive),-2.95 (inactive),1.56 (inactive),2.32,2.13 (inactive),0.369,0.8,1.09,0.0477
CCCC[C@@H]1C[C@H]1[C@@H](NC(=O)c1cccs1)c1ccc(Cl)cc1,0.521,-0.6,-0.141,-0.543,-1.45,-0.273,-0.669,0.902 (inactive),-0.531,-0.0003,-0.117,-0.0596 (inactive),0.806 (inactive),0.413 (inactive),0.795,-1 (inactive),-0.168,-1.69,-1.73,-0.288
CO[C@@H]1COC(=O)[C@@H]2CCCN2C(=O)CC=C[C@@H](C)[C@H](OC)COC(=O)[C@@H]2CCCN2C(=O)CC=C[C@H]1C,-0.614,0.164,-0.113,0.0311,-0.545,-0.312,0.732,0.47 (inactive),-0.0975,0.347,1.11,-0.0171 (inactive),-1.05 (inactive),-0.258 (inactive),-0.522,1.1 (inactive),-0.166,1.14,-0.325,-0.0332
Cc1ccc(N2C(=O)c3ccccc3[C@](C)(C(=O)O)[C@@H]2c2ccc(CO)cc2)nc1,1.5,-0.461,-0.224,-1.1,-1.52,1.91,-0.402,0.744 (inactive),-0.663,-0.181,-1.11,0.508 (inactive),-0.633 (inactive),0.653 (inactive),-1.18,1.62 (inactive),-0.15,-2.06,-1.17,-0.427
COc1ccc(C(O)C2C=CC3C(=O)N(C)C(=O)C3N2N2CCCCC2)cc1OCc1ccccc1 (stereo not given),0.556,-0.599,-0.0135,0.49,1.57,1.52,1.27,0.451 (inactive),0.994,0.232,0.922,0.371 (inactive),-0.0814 (inactive),1.01 (inactive),2.73,-1.23 (inactive),0.491,-0.171,1.12,0.0787
C=CCc1cccc([C@H]2N[C@H](C(=O)O)CC[C@@H]2C)c1,-0.746,0.604,-0.221,0.502,-0.441,-0.0316,0.519,-0.204 (inactive),-0.099,0.122,0.453,0.468 (inactive),0.0843 (inactive),2.04 (inactive),-0.0584,0.271 (inactive),-0.203,1.17,0.245,-0.0828
CC(C)C[C@@H]1NC(=O)[C@H]2C[C@@H](C(=O)NCCCCCC[N+](C)(C)C)[C@@H](c3ccc(O)cc3)N2C1=O,-0.332,0.64,-0.189,-0.615,-0.471,1.77,1.41,2.82 (inactive),0.0716,-0.0994,0.423,0.248 (inactive),0.0827 (inactive),0.109 (inactive),1.82,0.283 (inactive),-0.134,1.12,0.275,-0.149
COc1ccc([Si](C)(C)[C@@H]2[C@@H](CCO)O[C@]3(C(=O)N(Cc4ccccc4)c4ccccc43)[C@H]2C)cc1,-0.377,0.274,-0.0692,0.351,0.216,-0.01,0.501,0.377 (inactive),-0.0439,-0.0994,1.06,0.566 (inactive),0.124 (inactive),1.24 (inactive),0.955,1.73 (inactive),-0.228,0.0139,0.167,-0.143
C=CCN1C(=O)[C@@]2(O[C@@H](CCn3cc([C@H](O)c4ccccc4)nn3)[C@H]([Si](C)(C)c3ccc(OC)cc3)[C@H]2C)c2cc(N3CCOC3=O)ccc21,0.228,0.39,-0.104,0.105,-0.261,-0.344,1.1,-2 (inactive),-0.0319,-0.0645,1.15,-1.26 (inactive),-1.88 (inactive),-0.723 (inactive),1.8,2.19 (inactive),-0.0463,-0.0328,0.131,-0.121
C=CC[C@]1(C(=O)NCC(O)CO)N=C(c2ccc(OCCCO)cc2)O[C@H]1c1ccccc1 (stereo not given in full),1.28,-0.012,-0.118,-0.843,-0.502,2.14,1.25,-1.1 (inactive),-0.0064,-0.124,0.16,-1.44 (inactive),-0.514 (inactive),-1.18 (inactive),3.57,2.05 (inactive),0.0544,-0.923,-0.898,-0.169
CCOC(=O)C1=C[C@@H](c2ccccc2)N(S(=O)(=O)c2ccc(C)cc2)[C@H]1c1ccc(F)cc1,-0.0809,0.347,-0.0317,0.493,1.6,0.871,0.949,-2.62 (inactive),0.541,0.0139,1.56,0.575 (inactive),2.18 (inactive),2.39 (inactive),3.06,-0.382 (inactive),-0.0141,0.512,1.09,0.0624
[N-]=[N+]=NCc1ccccc1[C@H]1OC(c2ccc(OCCCO)cc2)=N[C@@]1(Cc1ccccc1N=[N+]=[N-])C(=O)NCc1ccccc1,0.817,0.155,0.0308,0.622,1.28,0.408,0.807,-1.35 (inactive),0.939,0.0595,1.4,0.0182 (inactive),1.98 (inactive),11.8 (active),2.69,0.0275 (inactive),0.232,0.159,0.867,0.223
C=CCNC(=O)[C@H]1[C@@H]2C(=O)O[C@@H](c3ccccc3)[C@@H](c3ccccc3)N2[C@@H](c2ccccc2OCCO)[C@]12C(=O)N(C(=O)OCCOC)c1ccc(C#CCNC(N)=O)cc12,0.173,0.912,-0.0547,0.149,0.284,1.32,1.06,-1.53 (inactive),0.428,0.0623,1.55,0.602 (inactive),-0.26 (inactive),3.16 (inactive),2.39,2.35 (inactive),-0.108,0.878,1.15,-0.0389
Cc1ccc(N2C(=O)c3ccccc3[C@@H](C(=O)NCC(F)(F)F)[C@@H]2c2ccc(CO)cc2)nc1,1.83,-1.33,-0.195,-1.11,-2.11,1.15,1.26,-0.307 (inactive),-0.869,-0.539,-0.359,-0.678 (inactive),-1.24 (inactive),3.03 (inactive),-0.338,1.08 (inactive),0.0143,-2.15,-1.01,-0.157
